# Reference: PubChem BioAssay AID1347416 (National Center for Advancing Translational Sciences (NCATS), 2020)
# In all, about 4,100 compounds went through this assay and about 1,600 (39%) were called active. About 25% were inconclusive and are not listed. The call rests on the fitted dose curve; in most records, active means well fitted inhibition curve with a large enough effect; inconclusive means small, poorly fitted or top-dose-only effect; inactive means no such curve, though single readings can be large or run the other way. The list shows a part of the results. A call without a number means that no potency is given here.
# Assay: qHTS Validation assay for Inhibitors of Plasmodium falciparum Dd2 growth in vitro; further: nearly all actives have a fitted effect of over 70% in size
# Conditions: P. falciparum Dd2 in RBCs, SYBR Green growth, 72 h; series mostly up to 28.7 µM
# Summary of the method: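 P. falciparum Dd2-infected red blood cells (2.5% hematocrit, 0.3% parasitemia) grown 72 h at 37 °C under 5% O2 with compounds in a titration, 29 uM to 0.5 nM final. Growth read as SYBR Green-1 fluorescence after ~16 h lysis; artesunate 300 nM as positive control.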
# Potency means the concentration at half of the fitted maximal effect.
row,SMILES,Potency
1,CCN1CCN(Cc2ccc(NC(=O)c3ccc(C)c(NC(=O)C(=O)c4c[nH]c5ccccc45)c3)cc2C(F)(F)F)CC1,1.5 µM (active)
2,COc1ccc(NC(=O)c2cc3c(N4CCSCC4)nc(C)cn3n2)cc1OC,inactive
3,CS(=O)(=O)N1CCC(OC2CCN(C(=O)Nc3cc(F)ccc3F)CC2)CC1,inactive
4,CCc1noc(-c2cccn3c(CNC(=O)c4ccccc4F)nnc23)n1,inactive
5,Cc1noc(-c2ccn3c(CNC(=O)c4ccncc4)nnc3c2)n1,inactive
6,CCN(CC)CCN1C(=O)c2ccccc2NC1c1ccc(N(C)C)cc1 (stereo not given),4.22 µM (active)
7,CCCNC(=O)N1CC(Oc2cccc(-c3nc(-c4ccccc4)no3)c2)C1,13.3 µM (active)
8,CN(C)C(=O)C1CN(C(=O)Nc2cccc(Br)c2)CC12CCOCC2 (stereo not given),inactive
9,COc1ccccc1CNC(=O)[C@@H](C)C1CC[C@@]2(C)CC[C@H](NC(=O)c3cncnc3)[C@@H](C)[C@@H]2[C@H]1O (stereo not given in full),2.37 µM (active)
10,CCCC1=Nc2cc(C(=O)NCCCN3CCCCC3CC)ccc2Sc2ccc(C)cc21 (stereo not given),9.44 µM (active)
11,COCCNc1nc2cc(C(=O)N3CC[C@H](CO)[C@@H](O)C3)ccc2n1C,inactive
12,CN(C)C(=O)c1cccnc1OC1CCN(CCc2ccccc2)CC1,inactive
13,COc1ccc(CCn2c(=N)c(C(=O)NC3CCCC3)cc3c(=O)n4cccc(C)c4nc32)cc1,0.75 µM (active)
14,CCC(=O)N1CCc2cc(Br)cc(S(=O)(=O)N3CCCCC3CC)c21 (stereo not given),1.06 µM (active)
15,CCOc1ccc(NC(=O)c2cc3ccccc3cc2O)cc1,5.31 µM (active)
16,CCc1ccc(CNC(=O)c2ccc(-c3nc(CSc4ccc(C)cc4)c(C)o3)cc2)cc1,inactive
17,Cc1ccc2oc(=O)c3cnn(CC(=O)Nc4cccc(C(F)(F)F)c4)c3c2c1,2.66 µM (active)
18,O=C(O)c1ccc(N/N=C/c2cn(-c3ccccc3)nc2-c2cccs2)cc1,2.66 µM (active)
19,Cc1ccc(Nc2cc(C)nn2-c2nc(C)cc(C)n2)cc1,6.68 µM (active)
20,CCNC(=S)N/N=C/c1sc(N2CCCCC2)nc1-c1cccs1,0.668 µM (active)
21,O=C(CN1CCN(S(=O)(=O)c2cccs2)CC1)NCC1CCCCC1,inactive
22,Cc1ccc(-n2ncc(C(=O)N3CCN(c4cc(Cl)ccc4C)CC3)c2C2CCN(C(=O)OC(C)(C)C)CC2)cc1,8.41 µM (active)
23,CCOc1ccccc1C(=O)N1CCN(c2cc(-c3ccc(OC)cc3)[nH]n2)CC1,inactive
24,CC(=O)C1=C(c2ccc(Br)cc2)N(C(C)=O)n2c(nnc2C2CCCCC2)S1,2.99 µM (active)

row,SMILES,Potency
1,COc1ccc(CCNC(=O)CCc2c(C)nc3c(c(C)nn3-c3ccc(C)c(C)c3)c2C)cc1OC,0.668 µM (active)
2,O=C(NCc1ccco1)C1CCc2sc(C(=O)N3CCCCCC3)cc2C1 (stereo not given),inactive
3,COc1ccccc1-n1c(SCC(=O)NC(C)(C)C)nc(O)cc1=O,inactive
4,CCCn1c2c(c(=N)c3c1CCC3)CCC2,13.3 µM (active)
5,Cc1ccc(C(=O)N2CCN(c3nnc4c(Cl)cccn34)CC2)cc1F,inactive
6,COc1ccc(S(=O)(=O)N2CCN(C(=O)c3cc(-c4ccccc4OC)n[nH]3)CC2)cc1,inactive
7,CC(C)CCN1CCn2c(nn(-c3ccc([N+](=O)[O-])cc3)c2=O)C1,17.2 µM (active)
8,Cc1noc(-c2ccn3c(CNC(=O)c4ccccc4Cl)nnc3c2)n1,inactive
9,CN(C)CC1(O)CCC2(CCN(C(=O)c3nccc4ccccc34)CC2)CC1,inactive
10,Cc1ccnc(NS(=O)(=O)c2ccc(NC(=O)C(C)(C)C)cc2)n1,inactive
11,Oc1ccccc1CN1CC(CNc2cccnc2)C2(C1)CN(c1ccccc1)C2 (stereo not given),10.9 µM (active)
12,Cc1ccccc1Nc1nnc(SCc2cc(=O)n3ccsc3n2)s1,inactive
13,CC(C)[C@@H]1CN(C(=O)CCn2ccc(=O)[nH]c2=O)C[C@H]1NS(C)(=O)=O,inactive
14,O=C1C(Nc2ccccc2)=C/C(=N/S(=O)(=O)c2cccs2)c2ccccc21,0.335 µM (active)
15,COc1cc2ccccc2cc1C(=O)N1CCCC(C(F)(F)F)C1 (stereo not given),5.31 µM (active)
16,CN1N=C(C(=O)N2CCc3c([nH]c4ccccc34)C2c2ccccc2Cl)CCC1=O (stereo not given),5.31 µM (active)
17,O=C(c1cnc2n1CCN(CCc1ccccc1)CC2)N1CCC(c2ccccc2)CC1,inactive
18,N=c1c2c(n(Cc3ccc(F)cc3)c3c1CCC3)CCC2,3.35 µM (active)
19,COc1ccc(C2c3ccc(O)cc3Oc3ncn4nc(-c5ccncc5)nc4c32)cc1OC (stereo not given),15 µM (active)
20,COc1ccc(C(C)NC(=S)NC2CCCC2)cc1OC (stereo not given),6.68 µM (active)
21,NC1=NC[C@@H](Cc2ccc(O)cc2)N1CCCCC1CCCCC1,4.73 µM (active)
22,CC(Sc1nc2sccc2c(=O)n1-c1ccccc1)C(N)=O (stereo not given),inactive
23,COc1ccc(CNC(=O)N2CCCC(CN3CCCC3)CC2)cc1 (stereo not given),inactive
24,Cc1ccccc1-c1cc(C(=O)N2CCC3(CC2)CC(O)CCO3)[nH]n1 (stereo not given),inactive

row,SMILES,Potency
1,COc1ccc(NC(=O)C(c2ccc(Cl)cc2)C(C)C)cn1 (stereo not given),1.88 µM (active)
2,O=C(Nc1cc(Cl)ccc1O)c1cc2nc(-c3ccc4c(c3)OCO4)cc(C(F)(F)F)n2n1,2.66 µM (active)
3,O=C(Nc1ccc2c(N3CCCC3)ncnc2c1)c1ccc(Br)cc1,4.73 µM (active)
4,CC(=O)Nc1ccc(CN2CCC3(CC2)CNc2ccccc2[S+](=O)([O-])N3)cc1,inactive
5,CCOC(=O)c1cccc(NC(=O)CCn2c(-c3ccc(F)cc3)cc(C(=O)OCC)c2C)c1,0.075 µM (active)
6,Cc1noc(CN(C)C(=O)C2C3C(=O)N(Cc4ccc(C)c(C)c4)C[C@@]34C=C[C@@H]2O4)n1 (stereo not given in full),inactive
7,Cc1nc(-c2ccc(F)cc2)n(CC(=O)Nc2cccc(Cl)c2)c(=O)c1CCO,15 µM (active)
8,Cc1cc(C)n2nc(C(=O)N3CCN4C(=O)CN(C)C(=O)C4C3)cc2n1 (stereo not given),inactive
9,Cc1ccc(S(=O)(=O)NC[C@H]2O[C@H](Cc3cc(-c4cccc(O)c4)on3)CC[C@@H]2O)cc1,inactive
10,CC1(C)Cc2ccccc2C2=NNC(=O)C2=N1,3.35 µM (active)
11,Cc1ccsc1CN1CC(Oc2ccccc2C(=O)NC2CC2)C1,inactive
12,Cc1noc(-c2cn(C3CCN(C(=O)C(C)Oc4ccc(Cl)cc4)CC3)nn2)n1 (stereo not given),inactive
13,CN(C1CCc2nn(CC3CC3)c(=O)n2CC1)S(=O)(=O)c1cccs1 (stereo not given),inactive
14,O=C(Nc1ccc(-c2nnc3n2CCCC3)cc1)c1ccccc1F,inactive
15,COc1cccc(-c2ccc3c(n2)CNC(=O)CO3)c1,inactive
16,CCn1c(SCC(=O)NNC(=O)Cc2ccccc2)nnc1-c1ccncc1,inactive
17,C=C(C)COc1ccc(-c2ncnc(C(F)(F)F)c2-c2ccccc2)c(O)c1,2.37 µM (active)
18,CCOC(=O)c1ccc(NC2=CC(c3ccc(O)c(OCC)c3)N(c3ccc(C(=O)OCC)cc3)C2=O)cc1 (stereo not given),3.35 µM (active)
19,CNC(=O)[C@@H]1CN(C(=O)c2c[nH]c3ccccc23)C[C@H]1COC,inactive
20,O=C1c2ccccc2C2=Nc3ccccc3SC(c3ccccc3F)C12 (stereo not given),4.73 µM (active)
21,Fc1ccc(Oc2nc(-c3ccccn3)nc3ccccc23)cc1,13.3 µM (active)
22,COCCNC(=O)[C@H]1C[C@H](Oc2ccccc2)CN1C(=O)c1ccccc1OC,inactive
23,OC(c1cc(-c2ccc(C(F)(F)F)cc2)nc(C(F)(F)F)c1)C1CCCCN1 (stereo not given),0.15 µM (active)
24,COCCNc1ncccc1-c1noc([C@@H]2CCCN2Cc2ccccn2)n1,7.69 µM (active)

row,SMILES,Potency
1,COc1ccc(S(=O)(=O)N2CCc3cc(OC)c(OC)cc3C2)cc1,inactive
2,CC(=O)Nc1cccc(C(=O)N2CCC3(CC2)N=C(c2ccc(C)cc2)NO3)c1,0.842 µM (active)
3,Cc1ccc(-c2cn3cccnc3n2)cc1NC(=O)Cc1ccccc1,inactive
4,COc1cc(OC)c(C(=O)N2CCCC2)cc1OC,inactive
5,COc1cc(NC(=O)Cn2ncc3c(=O)oc4ccccc4c32)cc(OC)c1OC,2.66 µM (active)
6,CCC(=O)C1=C(c2cccc([N+](=O)[O-])c2)N(C(=O)CC)n2c(nnc2-c2ccccc2)S1,5.31 µM (active)
7,CCOc1ccccc1C(=O)Nc1nc2c(s1)CC(C)CC2 (stereo not given),inactive
8,CC(=O)N(C)C1CCCc2ccccc21 (stereo not given),inactive
9,COc1ccccc1C1c2[nH]c3ccccc3c2C[C@H]2C(=O)N(C3CCN(Cc4ccccc4)CC3)CC(=O)N12 (stereo not given in full),2.11 µM (active)
10,CCn1cc(C(=O)NCCCN2CCCC(C)C2)c(=O)c2cc(S(=O)(=O)N(C)C3CCCCC3)ccc21 (stereo not given),8.41 µM (active)
11,CC(=O)Nc1ccc(CN2CC(Oc3ccc(F)c(C)c3)C2)cc1,inactive
12,CCc1c(C)c(C#N)c2nc3ccccc3n2c1NCC1CCCO1 (stereo not given),2.99 µM (active)
13,COc1cccc(CN2CCc3c(cc(C(=O)NCc4ccccn4)n3C)C2)c1,15 µM (active)
14,COc1cccc(N2CCN(c3nc(C(=O)NCc4cccc(C)c4)cs3)CC2)c1,inactive
15,O=c1cc(-c2ccncc2)oc2c(-c3ccccc3O)nccc12,inactive
16,Cn1c2c(c(=O)n(C)c1=O)C(c1cc(Br)ccc1F)CC(=O)N2 (stereo not given),inactive
17,O=C1NC(=S)S/C1=C\C=C\c1ccc([N+](=O)[O-])o1,5.31 µM (active)
18,CCc1noc(-c2ccn3c(CNC(=O)COc4cccc(C)c4)nnc3c2)n1,inactive
19,Cc1cc(=O)n(C(C)C(=O)NCc2ccccc2Cl)c2c1c(C)nn2-c1ccccc1 (stereo not given),inactive
20,O=C(c1ccc([N+](=O)[O-])o1)N1CCN(c2nc3c(Cl)cccc3s2)CC1,4.22 µM (active)
21,CCc1cccc(NC(=O)c2ccc3c(c2)N(C)C2CCCCN2C3=O)c1 (stereo not given),inactive
22,c1ccc([C@H]2CN3CCSC3=N2)cc1,inactive
23,Fc1cc(F)cc(Cc2nc3nccc(-c4cccs4)n3n2)c1,inactive
